Target: TCL1B
Assay: pooled miR-30 sensor sort-seq; sequence = guide strand
Settings: shRNA
Further: reference of the scale not given here.

Sequence | sensor-assay potency score (higher = more potent)
TTGAACCGCACGACCACAGTCA | -0.246
TGTTAGGACCAGCTGCTCCATA | -1.25
TTAATTAACCAGTACTGTGAGG | -0.714
ATGCTGGGTTCATATCTGCTGC | -1.39
TACATGAAGATCCTCACTGAGG | -0.791
TTTCCCAGAAACTGGAATCCGC | -0.902
TTCATATCTGCTGCCCTGGGAG | -0.879
TGCTCCATAGAGTCAATCTGGC | -0.928
TCTGGATCCACAGACGGCCAGG | -1.15
TCCTCATCTTCGTAGATGCCAG | -1.52
TCTGCTATTTCCCAGAAACTGG | -1.48
AACTGGAATCCGCTGCTCGGTA | -1.06

Target: TCTN3
Assay: as above
Settings: shRNA

Sequence | sensor-assay potency score (higher = more potent)
TATATCATCAGTCAGAGCCAAG | -1.46
TTGTCTACACAAACCCAGCTTG | -0.828
TTACTCTCTAGGAAACCTGCAG | 0.205
TAACTTGCTGAGAATCCTGTAT | -0.198
TATAGGAATCGAACTCCTGATA | -0.82
TTTATAGCTGAAATGCTGCAGT | 0.223
TTGAAGTGAATGATTCGCCTCC | 0.789
TTAGAATCCATGAAAACTCTTG | 0.212
TTTTAACAGAGCAACTTCCATT | -0.964
TGTAACTTGCTGAGAATCCTGT | 0.381

From the OligoGym collection
